Most compounds without a hit are left out; they make up all but 6.7% or so of the library.
FBA Mtb inh – inhibitors of M. tuberculosis fructose-bisphosphate aldolase | P9WQA3 | purified M. tuberculosis FBA, fluorescence read-out | inhibition, % at 1 µM | 360,000 compounds, 2.3% hits | AID 588726; in the data active = inhibition above about 27%;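 note: 0% = vehicle and 100% = reference inhibitor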
Target sequence (P9WQA3 whole entry, looked up): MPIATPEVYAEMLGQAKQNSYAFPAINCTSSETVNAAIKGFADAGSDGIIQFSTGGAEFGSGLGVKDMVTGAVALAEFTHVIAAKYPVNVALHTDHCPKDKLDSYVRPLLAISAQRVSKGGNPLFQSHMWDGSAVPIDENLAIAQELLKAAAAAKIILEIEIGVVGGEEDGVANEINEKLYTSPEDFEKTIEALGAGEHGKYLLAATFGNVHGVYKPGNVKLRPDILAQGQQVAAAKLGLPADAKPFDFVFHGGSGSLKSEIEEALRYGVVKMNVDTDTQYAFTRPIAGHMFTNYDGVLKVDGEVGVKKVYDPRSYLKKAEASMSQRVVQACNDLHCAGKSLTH
Anthrax LF prot – anthrax lethal factor protease inhibition. P15917. multiplex microsphere protease cleavage assay, LF. inhibition, % at 10 µM. 360,000 compounds, 0.12% hits; note: plate controls were buffer without enzyme for full effect and enzyme alone for no effect
BoNT-F LC inh – inhibitors of Botulinum neurotoxin F light chain protease. Multiplex microsphere protease cleavage assay, flow cytometry. 360,000 compounds, 0.22% hits. inhibition, % at 10 µM. AID 588497; in the data active = inhibition above about 35%, passing the limit was not always enough; inconclusive = no clear call, values can overlap the other calls; note: plate controls were buffer without enzyme for full effect and enzyme alone for no effect
GDH-TPI counter – inhibits GDH-TPI coupling enzymes, artifact for Mtb FBA screen | GDH-TPI coupled enzyme counterscreen, NADH absorbance | inhibition, % at 4.8 µM | 360,000 compounds, 1.2% hits | AID 588335; in the data active = inhibition above about 30%;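 note: 0% = DMSO wells and 100% = wells lacking the enzyme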
BoNT-A LC inh2 – BoNT A light chain protease inhibition; 360,000 compounds, 0.17% hits; inhibition, % at 10 µM; multiplex microsphere protease substrate cleavage, flow cytometry; AID 588499; note: plate controls were buffer without enzyme for full effect and enzyme alone for no effect
Bead autofluor – counter-screen for toxin protease inhibitors: compound fluorescence | fluorescence intensity (test concentration not listed) | 360,000 compounds, 3.1% hits | AID 624483 | compound autofluorescence counterscreen, microsphere flow cytometry; hits give high values; in the data active = fluorescence intensity above about 16000; inconclusive = no clear call, values can overlap the other calls
BoNTA LC inh 1 – inhibitors of Botulinum neurotoxin A light chain protease. shares compounds with BoNT-F LC inh. multiplex microsphere protease assay, flow cytometry. inhibition, % at 10 µM. 720 compounds, 3% hits. AID 602139; in the data active = inhibition above about 32%
BoNTF LC inh 1 – inhibitors of Botulinum neurotoxin F light chain protease; shares compounds with BoNT-F LC inh; multiplex microsphere protease cleavage assay, flow cytometry; inhibition, % at 10 µM; 720 tested, under 10 active; call rule not given here
Anthrax LF CP1 – blocks anthrax lethal factor protease; multiplex microsphere protease cleavage assay, LF; 720 tested, under 10 active; shares compounds with BoNT-F LC inh; inhibition, % at 10 µM; call rule not given here
Active calls of the source: *; u = inconclusive; x = no result given. Cut-off read from the data, not from the text of the source, unless noted: active = inhibition above about 30%; inconclusive = no clear call, values can overlap the other calls; inactive = below that.

SMILES	FBA Mtb inh	Anthrax LF prot	BoNT-F LC inh	GDH-TPI counter	BoNT-A LC inh2	Bead autofluor	BoNTA LC inh 1	BoNTF LC inh 1	Anthrax LF CP1
CCn1c(=O)c(C(=O)NNC(=O)Cc2ccccc2)c(O)c2ccccc21	2	-3	-17	11	-1	4011	x	x	x
Cn1c(=O)cc(C(=O)N/N=C/c2ccc(Cl)cc2)[nH]c1=O	-1	-6	5	16	-1	5706	x	x	x
COc1ccc(CNC(=O)c2cccc(NC(=O)c3ccccc3)c2)cc1	1	0	40*	11	4	2804	0	-7	-2
O=C(NCc1ccco1)c1ccccc1Br	2	5	-2	-9	0	8753	x	x	x
N#Cc1c(SCc2c(Cl)cccc2Cl)nc(N)[nH]c1=S	2	4	3	-1	0	3485	x	x	x
Cc1cc(C)n2nc(C(=O)Nc3c(C)nn(Cc4ccc(F)cc4)c3C)cc2n1	12	-3	4	-10	-1	4003	-2	2	1
Cc1ccc(S(=O)(=O)C(C#N)c2nc3ccccc3nc2OCCO)cc1 (stereo unspecified)	5	2	-2	14	0	2016	x	x	x
CCOC(=O)C1CCN(C(c2cc3ccc(C)c(C)c3[nH]c2=O)c2nnnn2C2CCCCC2)CC1 (stereo unspecified)	-1	12	38*	-5	33*	60118*	-2	-5	-4
CCOC(=O)c1c(-c2ccc(C)o2)csc1NC(=O)CN1CCCCC1	-3	-5	-7	5	0	4732	x	x	x
CC1(C)CC(=O)C=C(Nc2cccc(F)c2)C1	-3	1	15	-1	4	3926	x	x	x
O=C(Cc1ccc([N+](=O)[O-])cc1)NCC1CCCO1 (stereo unspecified)	0	-2	1	7	0	4351	x	x	x
CSc1ccc(CN(C)CC(=O)NCCc2ccccc2)cc1	-4	3	40*	-14	2	3529	-1	-2	-4
COc1ccc(CN2CCN(CC3CC3)CC2CCO)c(C)c1C (stereo unspecified)	3	43*	-46	-3	-1	4181	-1	-3	-1
CCN1CCCc2cc(CN(CCN3CCOCC3)C(=S)Nc3ccc(OC)cc3)ccc21	0	-7	-2	-6	1	3982	x	x	x
CC(=O)Nc1ccccc1OCCOc1ccc(Br)cc1	4	1	-7	-4	1	4313	x	x	x
Cc1cc2cc(CNC(=O)c3cccs3)ccc2n1C	5	-3	-72	1	79*	1271	15	-34	2
COC(=O)CCCCCCCCCCN1CCCCC1	1	-1	-2	-1	0	2559	x	x	x
CCC(=O)Nc1cccc(C(=O)N(Cc2ccccc2)Cc2ccccc2)c1	0	3	44*	-3	-2	4143	-1	-2	-3
CC(=O)c1cc(NC(=O)c2ccc(C)cc2)c(=O)oc1/C=C/N(C)C	-12	-5	-9	13	0	4103	x	x	x
CCN(CC)c1ccc(C(=O)NC(=S)N2CCN(Cc3ccc4c(c3)OCO4)CC2)cc1	-6	6	51*	26	-13	22907*	-12	-5	-3
COc1ccc(C(C)NC(=O)C2C(=O)NC3(C)CC2c2ccccc2O3)cc1 (stereo unspecified)	-2	-3	-4	4	0	2420	x	x	x
O=C1CCCc2nc3c(cc21)C(O)Oc1ccccc1-3 (stereo unspecified)	18	12	-3	26	-1	4961	x	x	x
O=C(NC1=NN(c2ccccc2)CC1)Nc1ccccc1F	3	-1	6	20	0	3892	x	x	x
COC(=O)c1ccc(COc2ccc(-c3nn[nH]n3)cc2)cc1	-1	-28	47*	-13	49*	4697	0	3	-2
CN1CCN(S(=O)(=O)c2ccc(Oc3ccc(Br)cc3F)nc2)CC1	7	-6	-2	8	3	4017	x	x	x
SMILES	FBA Mtb inh	Anthrax LF prot	BoNT-F LC inh	GDH-TPI counter	BoNT-A LC inh2	Bead autofluor	BoNTA LC inh 1	BoNTF LC inh 1	Anthrax LF CP1
COC(=O)c1cc(=O)n2c(sc3ccccc32)c1C#N	24	-6	2	2	0	6146	x	x	x
Cc1ccc(NC(=O)Nc2ccc3c(c2)OCO3)cc1F	1	2	7	7	2	5578	x	x	x
Cc1c(NC(=O)CSc2nnnn2-c2ccc(F)cc2)c(=O)n(-c2ccccc2)n1C	-1	-2	-1	-9	0	4399	x	x	x
COc1ccc(C(C)=O)cc1CC(C(=O)c1ccc(C)cc1)N(C)C (stereo unspecified)	1	0	-2	10	1	2100	x	x	x
Cc1sc2nc(SCC(=O)NCc3ccco3)n(Cc3ccccc3)c(=O)c2c1C	0	-3	-8	0	0	2760	x	x	x
COc1cccc(C(=O)NCc2ccc3c(c2)OCO3)c1	0	4	36*	7	-2	3829	0	-4	0
COc1ccc(N2CCN(C(=O)COC(=O)c3cccc(OC)c3O)CC2)cc1	-2	-5	-10	9	0	3189	x	x	x
CC1CCC2(CC1)NC(=O)N(NC(=O)CCl)C2=O (stereo unspecified)	2	0	10	-2	2	4550	x	x	x
CCOC(=O)C1CCN(C(c2cc3c(C)ccc(C)c3[nH]c2=O)c2nnnn2C2CCCCC2)CC1 (stereo unspecified)	-1	10	109*	2	15	38836*	1	-3	0
O=C1C2C(c3ccccc3)=NN(c3ccccc3)C2C(=O)N1c1ccccc1 (stereo unspecified)	5	0	-2	0	0	2393	x	x	x
CCn1c(CCNC(=O)c2ccc(OC)c(OC)c2)nc2ccccc21	3	1	40*	4	2	4085	2	3	0
CCOC(=O)c1c(C)n(C)c2ccc(OC(=O)c3ccco3)cc12	1	-4	13	6	0	4549	x	x	x
Cc1cc(C(=O)NCc2ccc(S(N)(=O)=O)cc2)cs1	0	-2	-6	-10	0	11378	x	x	x
COc1ccc(-c2nc(N)nc(C(F)(F)F)c2-c2csc(C)n2)c(O)c1	5	-6	-3	17	0	3894	x	x	x
CC(C)CCn1c(-c2nonc2N)nc2ccccc21	1	-7	32	13	1	3532	-1	-4	-2
CC(C(=O)c1ccc(Cl)cc1Cl)n1cncn1 (stereo unspecified)	6	-4	2	-7	0	4175	x	x	x
COc1ccc(/C=C2/C(=N)N3N=C(CC(=O)N4CCCC4)SC3=NC2=O)cc1	-1	2	0	10	-1	4304	x	x	x

From PubChem
